What all share (test): DAPPL (digital affinity profiling via proximity ligation, sequencing); 10 mM Tris-HCl pH 7.5, 50 mM NaCl, 1 mM DTT, 4% glycerol, room temperature, 30 min; GST-TFs on glutathione beads, 16-mer random dsDNA library, 0.1% formaldehyde crosslink after washing; high values mean tight binding
What all share (conditions): protein: recombinant; tags: N-terminal GST; dsDNA, one strand shown

One experiment has as its target T1, ELK1 (Homo sapiens, UniProt P19419 1-428).
T1 sequence: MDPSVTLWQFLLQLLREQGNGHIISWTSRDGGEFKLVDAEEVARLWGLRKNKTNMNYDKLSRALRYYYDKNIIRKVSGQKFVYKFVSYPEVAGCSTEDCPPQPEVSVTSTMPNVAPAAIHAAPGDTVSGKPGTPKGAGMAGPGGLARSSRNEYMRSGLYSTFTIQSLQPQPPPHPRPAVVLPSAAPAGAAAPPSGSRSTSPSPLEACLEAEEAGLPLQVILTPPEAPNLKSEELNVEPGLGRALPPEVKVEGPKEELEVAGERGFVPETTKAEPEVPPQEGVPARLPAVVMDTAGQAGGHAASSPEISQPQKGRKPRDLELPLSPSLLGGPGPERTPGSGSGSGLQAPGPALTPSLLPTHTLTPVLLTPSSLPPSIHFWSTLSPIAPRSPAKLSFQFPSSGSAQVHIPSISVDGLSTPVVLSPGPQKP
Put shortly: (§1)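 GST fusions of human transcription factors were expressed in yeast and captured with glutathione beads. Once given DNA barcodes and pooled alongside a tag-only sample, they were incubated for 30 min at room temperature with 200 nmole of a random double-stranded 16-mer DNA library in Tris/NaCl/DTT/glycerol buffer, then washed, crosslinked (0.1% formaldehyde), proximity-ligated, PCR-amplified and sequenced on an Illumina NextSeq500. The binding signal of each hexamer is its read frequency for a factor divided by its frequency for the tag-only sample.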

For a further experiment, the target named is T2, GABPA (Homo sapiens, UniProt Q06546 1-454).
T2 sequence: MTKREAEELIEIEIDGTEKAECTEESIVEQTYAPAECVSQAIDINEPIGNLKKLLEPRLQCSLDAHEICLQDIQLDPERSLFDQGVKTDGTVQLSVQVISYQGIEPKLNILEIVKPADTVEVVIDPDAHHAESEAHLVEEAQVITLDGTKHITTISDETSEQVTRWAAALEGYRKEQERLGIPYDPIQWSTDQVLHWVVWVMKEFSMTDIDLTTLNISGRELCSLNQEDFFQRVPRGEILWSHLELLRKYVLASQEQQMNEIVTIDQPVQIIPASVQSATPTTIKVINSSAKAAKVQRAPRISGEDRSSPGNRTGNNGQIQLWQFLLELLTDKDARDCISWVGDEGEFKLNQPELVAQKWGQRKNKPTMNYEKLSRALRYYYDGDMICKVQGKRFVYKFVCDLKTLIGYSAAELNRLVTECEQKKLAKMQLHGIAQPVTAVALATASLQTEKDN
Put shortly: as §1

The target in another experiment is ELF1 (Homo sapiens, UniProt P32519 1-619). The method in brief: as §1
ELF1, sequence (P32519 whole entry): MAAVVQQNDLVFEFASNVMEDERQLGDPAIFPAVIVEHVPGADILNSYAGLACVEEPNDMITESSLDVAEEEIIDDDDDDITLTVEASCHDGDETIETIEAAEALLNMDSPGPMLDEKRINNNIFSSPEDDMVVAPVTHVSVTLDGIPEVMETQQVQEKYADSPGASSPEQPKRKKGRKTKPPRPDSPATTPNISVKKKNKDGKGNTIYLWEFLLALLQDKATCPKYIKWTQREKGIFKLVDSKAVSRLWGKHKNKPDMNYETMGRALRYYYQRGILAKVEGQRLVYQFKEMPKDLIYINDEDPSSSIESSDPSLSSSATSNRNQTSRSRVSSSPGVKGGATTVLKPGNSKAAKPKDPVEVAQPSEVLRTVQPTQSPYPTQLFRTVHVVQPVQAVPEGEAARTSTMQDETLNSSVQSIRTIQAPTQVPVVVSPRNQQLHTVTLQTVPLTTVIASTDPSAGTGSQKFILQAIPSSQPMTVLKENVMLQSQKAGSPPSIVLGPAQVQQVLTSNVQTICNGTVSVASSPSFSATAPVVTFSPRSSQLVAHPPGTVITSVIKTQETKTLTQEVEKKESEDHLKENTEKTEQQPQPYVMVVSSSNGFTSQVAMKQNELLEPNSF
For another experiment, the target named is T3, EHF (Homo sapiens, UniProt Q9NZC4 1-300).
T3 sequence: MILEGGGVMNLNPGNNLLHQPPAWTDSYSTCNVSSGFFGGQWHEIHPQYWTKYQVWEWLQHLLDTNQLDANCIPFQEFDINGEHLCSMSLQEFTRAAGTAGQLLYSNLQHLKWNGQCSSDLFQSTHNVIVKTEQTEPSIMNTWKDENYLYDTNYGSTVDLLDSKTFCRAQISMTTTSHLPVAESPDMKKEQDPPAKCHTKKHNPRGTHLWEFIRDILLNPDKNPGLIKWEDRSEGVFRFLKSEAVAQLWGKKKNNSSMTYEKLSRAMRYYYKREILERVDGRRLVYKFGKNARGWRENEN
Put shortly:
as §1

The target of a further experiment is SPIB (Homo sapiens, UniProt Q01892 1-262). The method in brief:
as §1

Another experiment deals with T4, FEV (Homo sapiens, UniProt Q99581 1-238).
T4 sequence: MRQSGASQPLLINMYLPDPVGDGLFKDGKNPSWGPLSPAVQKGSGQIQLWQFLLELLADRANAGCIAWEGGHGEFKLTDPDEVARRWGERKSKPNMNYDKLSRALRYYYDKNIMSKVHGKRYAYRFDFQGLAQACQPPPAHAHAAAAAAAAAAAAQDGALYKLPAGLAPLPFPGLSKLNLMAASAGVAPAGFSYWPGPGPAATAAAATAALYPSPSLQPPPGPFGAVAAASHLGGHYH
The method in brief:
as §1

In a further experiment the target is ETV5 (Homo sapiens, UniProt P41161 1-510). The method in brief: as §1
ETV5, sequence (P41161 whole entry): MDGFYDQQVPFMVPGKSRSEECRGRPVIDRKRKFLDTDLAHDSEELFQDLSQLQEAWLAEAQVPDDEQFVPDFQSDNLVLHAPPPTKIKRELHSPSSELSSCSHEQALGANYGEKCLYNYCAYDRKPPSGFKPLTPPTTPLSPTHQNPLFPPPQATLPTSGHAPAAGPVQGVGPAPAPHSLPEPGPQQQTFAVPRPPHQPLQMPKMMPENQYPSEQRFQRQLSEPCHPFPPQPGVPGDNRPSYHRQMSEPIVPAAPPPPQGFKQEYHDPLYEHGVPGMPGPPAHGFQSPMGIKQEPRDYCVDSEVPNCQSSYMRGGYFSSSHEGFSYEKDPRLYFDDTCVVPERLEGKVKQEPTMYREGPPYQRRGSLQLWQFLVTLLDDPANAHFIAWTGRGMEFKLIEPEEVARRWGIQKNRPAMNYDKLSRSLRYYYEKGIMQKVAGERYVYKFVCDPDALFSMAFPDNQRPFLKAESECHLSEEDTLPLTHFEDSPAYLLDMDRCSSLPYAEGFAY
Another experiment deals with ELF4 (Homo sapiens, UniProt Q99607 1-663). Put shortly:
as §1

In a further experiment the target is T5, ELK4 (Homo sapiens, UniProt P28324-2 1-405).
T5 sequence: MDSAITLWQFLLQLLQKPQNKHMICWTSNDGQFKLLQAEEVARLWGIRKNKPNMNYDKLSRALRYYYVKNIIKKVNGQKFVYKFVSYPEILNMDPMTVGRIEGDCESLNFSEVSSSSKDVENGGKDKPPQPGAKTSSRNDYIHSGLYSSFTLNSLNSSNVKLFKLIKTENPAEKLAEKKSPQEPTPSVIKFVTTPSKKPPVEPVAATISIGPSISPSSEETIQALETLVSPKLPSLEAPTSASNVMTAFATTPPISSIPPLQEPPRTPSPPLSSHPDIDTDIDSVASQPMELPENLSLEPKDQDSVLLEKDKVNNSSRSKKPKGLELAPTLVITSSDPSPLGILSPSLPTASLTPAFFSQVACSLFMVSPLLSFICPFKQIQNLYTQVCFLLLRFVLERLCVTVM
The method in brief:
as §1

For another experiment, the target named is T6, ETV2 (Homo sapiens, UniProt O00321 1-342).
T6 sequence: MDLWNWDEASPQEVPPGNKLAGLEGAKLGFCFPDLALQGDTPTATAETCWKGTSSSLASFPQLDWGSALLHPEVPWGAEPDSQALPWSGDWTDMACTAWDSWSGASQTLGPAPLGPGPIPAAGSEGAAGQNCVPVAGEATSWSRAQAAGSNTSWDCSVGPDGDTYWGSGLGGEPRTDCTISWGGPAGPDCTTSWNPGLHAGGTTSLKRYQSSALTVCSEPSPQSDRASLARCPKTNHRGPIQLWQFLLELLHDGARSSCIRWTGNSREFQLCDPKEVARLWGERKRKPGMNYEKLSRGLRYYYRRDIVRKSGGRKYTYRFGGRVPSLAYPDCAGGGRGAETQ
Put shortly:
as §1

For a further experiment, the target named is T7, ELF3 (Homo sapiens, UniProt P78545 1-371).
T7 sequence: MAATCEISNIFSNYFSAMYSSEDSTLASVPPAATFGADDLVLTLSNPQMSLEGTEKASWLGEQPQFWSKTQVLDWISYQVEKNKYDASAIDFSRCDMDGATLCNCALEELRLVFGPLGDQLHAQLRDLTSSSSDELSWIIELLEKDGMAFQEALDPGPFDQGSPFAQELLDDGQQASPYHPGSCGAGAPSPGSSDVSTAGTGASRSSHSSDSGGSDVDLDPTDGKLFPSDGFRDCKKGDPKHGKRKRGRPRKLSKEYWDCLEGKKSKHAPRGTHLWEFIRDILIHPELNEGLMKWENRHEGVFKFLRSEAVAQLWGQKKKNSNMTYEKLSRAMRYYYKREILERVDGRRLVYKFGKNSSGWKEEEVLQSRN
The method in brief:
as §1

A further experiment deals with ETV1 (Homo sapiens, UniProt P50549 1-477). Put shortly:
as §1

A further experiment has as its target T8, ETS2 (Homo sapiens, UniProt P15036 1-469).
T8 sequence: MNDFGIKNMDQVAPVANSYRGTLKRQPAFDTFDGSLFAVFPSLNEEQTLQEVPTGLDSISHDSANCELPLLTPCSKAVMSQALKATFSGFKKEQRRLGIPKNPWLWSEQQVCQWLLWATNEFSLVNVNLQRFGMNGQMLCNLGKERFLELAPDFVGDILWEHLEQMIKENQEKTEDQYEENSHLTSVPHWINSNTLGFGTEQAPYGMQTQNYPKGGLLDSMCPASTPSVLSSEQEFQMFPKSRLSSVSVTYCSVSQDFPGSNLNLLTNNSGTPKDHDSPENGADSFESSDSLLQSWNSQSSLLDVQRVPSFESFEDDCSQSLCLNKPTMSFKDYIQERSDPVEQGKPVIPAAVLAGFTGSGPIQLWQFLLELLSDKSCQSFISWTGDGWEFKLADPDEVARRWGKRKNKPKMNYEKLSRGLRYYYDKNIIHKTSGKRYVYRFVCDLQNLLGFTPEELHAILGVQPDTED
Put shortly: as §1

The next experiment concerns the target T9, ETV3 (Homo sapiens, UniProt P41162-2 1-143).
T9 sequence: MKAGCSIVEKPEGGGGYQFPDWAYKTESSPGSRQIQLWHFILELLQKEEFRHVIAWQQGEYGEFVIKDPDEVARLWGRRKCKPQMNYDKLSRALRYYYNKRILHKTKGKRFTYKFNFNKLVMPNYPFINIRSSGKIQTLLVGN
Put shortly:
as §1

ELF4, sequence (Q99607 whole entry): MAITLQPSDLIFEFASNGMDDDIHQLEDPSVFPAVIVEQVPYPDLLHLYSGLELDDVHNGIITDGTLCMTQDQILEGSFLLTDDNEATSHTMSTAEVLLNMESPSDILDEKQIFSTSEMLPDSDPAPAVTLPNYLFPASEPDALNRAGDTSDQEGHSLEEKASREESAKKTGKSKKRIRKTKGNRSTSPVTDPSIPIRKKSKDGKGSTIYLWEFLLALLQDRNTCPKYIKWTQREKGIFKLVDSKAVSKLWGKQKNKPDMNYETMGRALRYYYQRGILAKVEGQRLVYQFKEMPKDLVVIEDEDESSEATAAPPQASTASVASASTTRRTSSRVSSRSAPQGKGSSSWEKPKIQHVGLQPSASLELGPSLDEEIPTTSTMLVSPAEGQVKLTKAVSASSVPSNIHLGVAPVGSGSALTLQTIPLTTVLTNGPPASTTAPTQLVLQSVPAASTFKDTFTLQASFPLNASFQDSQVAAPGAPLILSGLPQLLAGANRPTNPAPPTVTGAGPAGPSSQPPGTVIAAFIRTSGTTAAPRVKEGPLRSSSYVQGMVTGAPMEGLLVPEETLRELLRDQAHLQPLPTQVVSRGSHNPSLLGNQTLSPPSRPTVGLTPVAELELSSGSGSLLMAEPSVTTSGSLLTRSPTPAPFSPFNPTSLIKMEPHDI
ETV1, sequence (P50549 whole entry): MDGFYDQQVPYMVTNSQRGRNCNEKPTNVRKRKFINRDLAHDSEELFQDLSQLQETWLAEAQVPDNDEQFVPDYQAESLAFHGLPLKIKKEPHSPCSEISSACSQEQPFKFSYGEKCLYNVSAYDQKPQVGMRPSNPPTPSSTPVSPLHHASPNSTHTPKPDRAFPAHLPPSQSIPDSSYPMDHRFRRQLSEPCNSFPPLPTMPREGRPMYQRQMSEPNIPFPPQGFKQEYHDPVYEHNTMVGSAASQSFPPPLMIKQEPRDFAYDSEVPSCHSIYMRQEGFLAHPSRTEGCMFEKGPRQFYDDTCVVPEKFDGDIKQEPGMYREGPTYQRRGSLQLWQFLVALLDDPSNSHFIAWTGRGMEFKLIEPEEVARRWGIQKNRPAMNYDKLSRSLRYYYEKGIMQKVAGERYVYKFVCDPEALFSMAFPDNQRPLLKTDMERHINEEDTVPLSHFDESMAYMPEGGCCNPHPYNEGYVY
SPIB, sequence (Q01892 whole entry): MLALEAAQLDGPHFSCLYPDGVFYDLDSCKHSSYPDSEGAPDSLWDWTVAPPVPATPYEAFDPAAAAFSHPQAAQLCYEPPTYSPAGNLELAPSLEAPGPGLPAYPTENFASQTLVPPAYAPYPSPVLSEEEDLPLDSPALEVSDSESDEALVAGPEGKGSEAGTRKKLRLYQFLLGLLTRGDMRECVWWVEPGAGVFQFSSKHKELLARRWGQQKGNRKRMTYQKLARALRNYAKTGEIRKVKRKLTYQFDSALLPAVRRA

Turning to CACGCA, the binding signal with ELK1 was 1.01 fold enrichment (6-mer frequency, TF over GST control); with GABPA, 1.02 fold enrichment (6-mer frequency, TF over GST control); in the experiment with ELF1, 1.05 fold enrichment (6-mer frequency, TF over GST control); with EHF it was 1.01 fold enrichment (6-mer frequency, TF over GST control); in the experiment with SPIB, 1.01 fold enrichment (6-mer frequency, TF over GST control); with FEV, 1.02 fold enrichment (6-mer frequency, TF over GST control). Moreover, the binding signal with ETV5 was 1.05 fold enrichment (6-mer frequency, TF over GST control); with ELF4, 1.03 fold enrichment (6-mer frequency, TF over GST control); with ELK4, 1.11 fold enrichment (6-mer frequency, TF over GST control); with ETV2, 1.18 fold enrichment (6-mer frequency, TF over GST control); with ELF3, 1.04 fold enrichment (6-mer frequency, TF over GST control); with ETV1 it was 1.09 fold enrichment (6-mer frequency, TF over GST control). Further, the binding signal with ETS2 was 1.03 fold enrichment (6-mer frequency, TF over GST control); in the experiment with ETV3, 1.07 fold enrichment (6-mer frequency, TF over GST control).

Source of the values: article PMC7862700, “An all-to-all approach to the identification of sequence-specific readers for epigenetic DNA modifications on cytosine”.
